Assay outcomes from PubChem.
Shown are actives, neighbours in structure and some others; about 3.1% of the full set was active somewhere.
MITF act = activators of MITF-driven TRPM1 promoter reporter, primary screen, cell-based, SK-MEL-5, luciferase, single point. SK-MEL-5 TRPM1-promoter luciferase, 24 h; % of positive control, neutral wells = 0. activation, % at 12.5 µM. 300,000 compounds, 0.75% hits;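 active = mean activation of at least 80% with every replicate also reaching 80%; inconclusive = mean reaches 80% but some replicate falls short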
esBAF inh = Bmi1 luciferase reporter increase in mESCs, primary screen, esBAF inhibitor project, mouse ES cells, Bmi1 luciferase knock-in, single point; AID 602393, 2012; reporter increase, % at 12.5 µM; 350,000 compounds, 2% hits; 24 h; 100% = twice the neutral-well signal; in the data active = activation above about 40%; inconclusive = no clear call, values can overlap the other calls;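 also: a rise in the Bmi1 reporter signal indicates esBAF inhibition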
C2C12 statin = suppressors of statin myotoxicity in C2C12 myotubes, primary screen, cell-based, single point, plate reader. C2C12 myotubes + simvastatin, ATP luminescence, 48 h; scaled: DMSO 0, geranylgeraniol control 100. 330,000 compounds, 0.78% hits. rescue of ATP level, % at 7.49 µM;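 active = mean ATP rescue above about 67%, or every replicate alone reaching that limit, limit read from the data, passing the limit was not always enough; inconclusive = no clear call, values can overlap the other calls; inactive = mean under the limit and some replicate under it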;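 also: myotubes were challenged with 10 µM simvastatin during compound exposure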
Wnt act = Wnt/beta-catenin pathway activators, primary screen, cell-based, plate reader, single point; Wnt/beta-catenin reporter cell assay, activator; activation, % at 9.35 µM; 300,000 compounds, 1.2% hits; in the data active = activation above about 30%, passing the limit was not always enough; inconclusive = no clear call, values can overlap the other calls
Rtt109 Vps75 = inhibitors of C. albicans Rtt109/Vps75 HAT, primary screen, biochemical, ThioGlo CoA-SH fluorescence, plate reader; Histone acetyltransferase RTT109 (Candida albicans (strain SC5314 / ATCC MYA-2876)), …; purified Rtt109/Vps75, 4 h; inhibition, % at 34.9 µM; 330,000 compounds, 0.16% hits;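 active = inhibition of at least 50% in every replicate; inconclusive = best replicate reaches 50% inhibition but some replicates fall short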
Target sequence (Q5AAJ8 whole entry, looked up): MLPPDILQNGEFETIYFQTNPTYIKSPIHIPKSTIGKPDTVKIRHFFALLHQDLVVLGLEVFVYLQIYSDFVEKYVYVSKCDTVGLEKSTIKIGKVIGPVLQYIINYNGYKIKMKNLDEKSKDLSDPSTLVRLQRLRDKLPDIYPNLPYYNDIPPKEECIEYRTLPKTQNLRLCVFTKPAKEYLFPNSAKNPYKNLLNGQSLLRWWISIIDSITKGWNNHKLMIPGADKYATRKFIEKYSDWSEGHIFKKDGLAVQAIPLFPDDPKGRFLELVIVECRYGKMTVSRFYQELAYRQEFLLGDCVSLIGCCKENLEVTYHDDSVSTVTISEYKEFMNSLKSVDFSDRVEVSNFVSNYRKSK
Ring1 derepress = Ring1 mRNA increase in mouse ESCs, confirmation, esBAF inhibitor project, cell-based, mouse ESC, RT-qPCR, cherry-pick; mouse ESC E14, Ring1 mRNA RT-qPCR fold change; fold change at 33 µM; 550 tested, under 10 active; shares compounds with esBAF inh;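 active = Ring1 gene expression raised more than 2-fold over untreated cells in both replicates at either tested dose; inconclusive = only one replicate above 2-fold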;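 also: Ring1 transcript normalised to actin housekeeping signal by TaqMan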
Fgf4 repress = Fgf4 mRNA decrease in mouse ESCs, confirmation, esBAF inhibitor project, cell-based, mouse ESC, RT-qPCR, cherry-pick | shares compounds with esBAF inh | 550 compounds, 4% hits | mouse ESC E14, Fgf4 mRNA qPCR fold change; hits give low values | Fgf4 expression fold change at 33 µM;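 active = Fgf4 expression under 0.8 fold of control in both repeat measurements at one or both tested doses; inconclusive = under 0.8 fold in just a single repeat measurement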;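 also: Fgf4 transcript normalised to actin in duplex TaqMan qPCR; cells exposed to compound for 24 h before lysis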
Bmi1 derepress = esBAF inhibition via Bmi1 de-repression, confirmation, cell-based, RT-qPCR, mouse ESC, single point, cherry-pick; shares compounds with esBAF inh; mouse ESE14 ES cells, Bmi1 mRNA qPCR fold; hits give high values; fold change at 33 µM; 550 tested, under 10 active; AID 743180, 2013;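 active = Bmi1 expression fold change above 6 at either tested concentration, seen in replicate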;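 also: higher fold means more Bmi1 de-repression and stronger esBAF inhibition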
A549 tox SP = A549 cell cytotoxicity, cytotoxicity control, plate reader, single point, cherry-pick. 550 tested, under 10 active. AID 743188, 2013. shares compounds with esBAF inh. cell viability change % (negative = cytotoxic), % at 25 µM, hits read low; call rule not given here
HepG2 cytotox SP = HepG2 cell cytotoxicity, cytotoxicity control, plate reader, single point, cherry-pick; shares compounds with esBAF inh; activity change, negative = inhibition, % at 25 µM; hits give low values; 550 compounds, 4% hits; in the data active = activity change below about -50%
HEK293 cytotox SP = HEK293 cell cytotoxicity, cytotoxicity control, plate reader, single point, cherry-pick; 550 compounds, 3% hits; shares compounds with esBAF inh; activity change, negative = inhibition, % at 25 µM, hits read low; in the data active = activity change below about -38%, passing the limit was not always enough
Each line names hits and unclear results; the compound was inactive in the other large screens (follow-up assays come after a bar, where shown).

O=C(Cn1c(/C=C/c2ccccc2)nc2ccccc21)Nc1ccc(F)cc1	MITF act 85, esBAF inh 80 | Ring1 derepress inactive | Fgf4 repress inactive | Bmi1 derepress inactive | A549 tox SP inactive | HepG2 cytotox SP inactive | HEK293 cytotox SP inactive
Cc1cc(C)n(/C(=C/N(C)C)C(=O)c2ccccc2)n1	none (no result: esBAF inh, C2C12 statin)
Cc1ccc(S(=O)(=O)N[C@H]2CC[C@H](CCn3cc(-c4cccnc4)nn3)O[C@@H]2CO)cc1	none (no result: MITF act, Wnt act, Rtt109 Vps75)
CN(C)c1ccc(C=NN2CCCCCC2)cc1	esBAF inh 75 | Ring1 derepress inactive | Fgf4 repress inactive | Bmi1 derepress inactive | A549 tox SP inactive | HepG2 cytotox SP inactive | HEK293 cytotox SP inactive
CCN(CC)C(=O)c1sc(N)c(C(=O)OC(C)C)c1C	none
O=C1C(=C2CCc3ccccc32)Cc2ccccc21	esBAF inh 71 (no result: MITF act, Rtt109 Vps75) | Ring1 derepress inactive | Fgf4 repress inactive | Bmi1 derepress inactive | A549 tox SP inactive | HepG2 cytotox SP inactive | HEK293 cytotox SP inactive
Cc1ccc(O)c(NC(=O)c2ccc3c(c2)C(=O)N(CC(C)C)C3=O)c1	esBAF inh 57 (no result: MITF act) | Ring1 derepress inactive | Fgf4 repress inactive | Bmi1 derepress inactive | A549 tox SP inactive | HepG2 cytotox SP inactive | HEK293 cytotox SP inactive
COc1cc(CNc2ccc(S(N)(=O)=O)cc2)ccc1OCc1ccccc1F	esBAF inh 96 (no result: MITF act) | Ring1 derepress inactive | Fgf4 repress inactive | Bmi1 derepress inactive | A549 tox SP inactive | HepG2 cytotox SP inactive | HEK293 cytotox SP inactive
C[C@H](CO)N1C[C@H](C)[C@@H](CN(C)S(=O)(=O)c2cccs2)Oc2ccc(NC(=O)Nc3ccc4c(c3)OCO4)cc2CC1=O	none (no result: MITF act, Wnt act, Rtt109 Vps75)
O=C(NCC1CC1)[C@@H]1N[C@@H]2c3ccc(C4=CCCCC4)c(=O)n3C[C@@H]2[C@H]1CO	none (no result: MITF act, Wnt act, Rtt109 Vps75)
O=C(NCCc1ccc(F)cc1)c1ccc2c(=O)n3c(nc2c1)CCC3	esBAF inh 54 | Ring1 derepress inactive | Fgf4 repress inactive | Bmi1 derepress inactive | A549 tox SP inactive | HepG2 cytotox SP inactive | HEK293 cytotox SP inactive
Nc1ccccc1SCC(=O)N1CCc2ccccc21	none
CC(C)NC(=O)N[C@H]1C=C[C@H](CC(=O)NCCN2CCCC2)O[C@H]1CO	none (no result: MITF act, Wnt act, Rtt109 Vps75)
COc1cc(C(=O)Oc2ccccc2/C=N/NC(=O)c2ccc(Cl)cc2Cl)cc(OC)c1OC	esBAF inh 47 (no result: Wnt act) | Ring1 derepress inactive | Fgf4 repress inactive | Bmi1 derepress 8.4 | A549 tox SP inactive | HepG2 cytotox SP inactive | HEK293 cytotox SP inactive
c1ccc(CSc2ncnc3c2oc2ccccc23)cc1	none (no result: esBAF inh, C2C12 statin, Wnt act)
CO[C@H]1CN(C)C(=O)c2cc(NC(=O)c3cnccn3)ccc2OC[C@H](C)N(C)C[C@@H]1C	none (no result: MITF act, Wnt act, Rtt109 Vps75)
Cc1ccc(-n2c(C)nc3ccsc3c2=O)cc1	none
Cc1ccc(Nc2nc(Cl)nc(NC(C)(C)C)n2)cc1	MITF act 100, esBAF inh 77 | Ring1 derepress inactive | Fgf4 repress inconclusive | Bmi1 derepress inactive | A549 tox SP inactive | HepG2 cytotox SP inactive | HEK293 cytotox SP inactive
O=C(CCc1nnc(CCc2c[nH]c3ccccc23)o1)NC1CCC1	esBAF inh 66 | Ring1 derepress inactive | Fgf4 repress inactive | Bmi1 derepress inactive | A549 tox SP inactive | HepG2 cytotox SP inactive | HEK293 cytotox SP inactive
O=C(Nc1nc2c(s1)CCc1ccccc1-2)c1cccs1	esBAF inh 71 (no result: Wnt act) | Ring1 derepress inactive | Fgf4 repress inconclusive | Bmi1 derepress inactive | A549 tox SP inactive | HepG2 cytotox SP inactive | HEK293 cytotox SP inactive
Nc1nc(SCc2ccccc2)sc1C(=O)N1CCCCC1	esBAF inh 60, Wnt act 43 (no result: MITF act, Rtt109 Vps75) | Ring1 derepress inactive | Fgf4 repress inactive | Bmi1 derepress inactive | A549 tox SP inactive | HepG2 cytotox SP inactive | HEK293 cytotox SP inactive
S=c1[nH]nc(SCc2ccccc2)c2[nH]cnc12	esBAF inh 55 | Ring1 derepress inactive | Fgf4 repress inactive | Bmi1 derepress inactive | A549 tox SP inactive | HepG2 cytotox SP inactive | HEK293 cytotox SP inactive
COc1ccc(S(=O)(=O)N(C)C[C@H]2Oc3c(NC(=O)c4ccncc4)cccc3C(=O)N([C@@H](C)CO)C[C@H]2C)cc1	none (no result: MITF act, Wnt act, Rtt109 Vps75)
CC(=O)Nc1ccc2c(c1Br)Cc1ccccc1-2	esBAF inh 69, Wnt act 46 | Ring1 derepress inactive | Fgf4 repress inactive | Bmi1 derepress inactive | A549 tox SP inactive | HepG2 cytotox SP inactive | HEK293 cytotox SP inactive
O=C(c1cc2ccccc2oc1=O)N(Cc1cccs1)C1CCS(=O)(=O)C1 (stereo not given)	esBAF inh 70 (no result: Wnt act) | Ring1 derepress inactive | Fgf4 repress inconclusive | Bmi1 derepress inactive | A549 tox SP inactive | HepG2 cytotox SP inactive | HEK293 cytotox SP inactive
COc1cc(/C=C/c2ccccc2)cc(OC)c1	MITF act 96, esBAF inh 68 | Ring1 derepress inactive | Fgf4 repress inactive | Bmi1 derepress inactive | A549 tox SP inactive | HepG2 cytotox SP inactive | HEK293 cytotox SP inactive
CC(C)NC(=O)Nc1ccc2c(c1)C(=O)N([C@@H](C)CO)C[C@@H](C)[C@H](CN(C)S(=O)(=O)c1cn(C)cn1)OCCCC[C@@H](C)O2	none (no result: MITF act, C2C12 statin, Wnt act, Rtt109 Vps75)
COC(=O)c1cccc(CN2C(=O)C(C)Sc3ccc(C)cc32)c1 (stereo not given)	none (no result: MITF act, Rtt109 Vps75)
COc1ccc(C(C(=O)NC2CCCC2)N(Cc2ccccc2)C(=O)CNC(=O)c2ccco2)cc1 (stereo not given)	none
COc1cccc(NC(=O)c2sc3nc4n(c(=O)c3c2C)CCC4)c1	esBAF inh 57 | Ring1 derepress inactive | Fgf4 repress inactive | Bmi1 derepress inactive | A549 tox SP inactive | HepG2 cytotox SP inactive | HEK293 cytotox SP inactive
CO[C@H]1CN(C)C(=O)c2ccc(NS(=O)(=O)c3ccc(C)cc3)cc2OC[C@@H](C)N(C(=O)NC(C)C)C[C@H]1C	none (no result: MITF act, Wnt act, Rtt109 Vps75)
O=[N+]([O-])c1ccccc1S(=O)(=O)Nc1cccc(-c2ccc(N3CCOCC3)nn2)c1	none
